Measured values as given in the supplement of paper PMC10849652.
About 8,800 targets were measured; listed, in parts, are those with a hit and a random draw of the rest. About 0.5% of all pairs of compound and target were hits.

Key:
Experiment in all cases: log2 fold change, soluble protein after heating vs DMSO (PISA); higher = thermal stabilisation; K562 lysate, 10 uM; active = over 0.2 and 3.5 SD of the protein, either way, in both replicates (recomputed)
[1] = compound: NCC(=O)Nc1ccc(-n2nc(C(F)(F)F)cc2-c2ccc3c(ccc4ccccc43)c2)cc1
Method in brief: (§1)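 Soluble protein was defined as the supernatant remaining after 21,000xg for 90 min, following pooling of heated aliquots and adjustment to 0.5% NP-40 at 4°C. Before that, crude K562 extract at 1 mg/mL protein in PBS pH 7.4 with 1 mM MgCl2 was treated with 10 μM compound for 30 min and heated for 3 min across 48°C-58°C. Quantification used TMTpro 16plex LC-MS/MS with channel sums equalised, and values are log-two fold changes in thermal stability relative to solvent controls from duplicates.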

vorinostat = compound: O=C(CCCCCCC(=O)Nc1ccccc1)NO [vorinostat]
Method in brief: as §1

silmitasertib = compound: O=C(O)c1ccc2c(c1)nc(Nc1cccc(Cl)c1)c1ccncc12 [silmitasertib]
Method in brief: as §1

[2] = compound: O=C1NC(=O)C(c2cnc3ccccn23)=C1c1cn2c3c(cc(F)cc13)CN(C(=O)N1CCCCC1)CC2
Method in brief: as §1

entospletinib = compound: c1cn2cc(-c3ccc4cn[nH]c4c3)nc(Nc3ccc(N4CCOCC4)cc3)c2n1 [entospletinib]
Method in brief: as §1

Measured: log2 fold change

TLK2 isoform 2 (UniProt Q86UE8)
inactive: [1] 0.019 | vorinostat -0.24 | silmitasertib 0.057 | [2] 0.118 | entospletinib -0.135

TRIP12 isoform 2 (UniProt Q14669)
inactive: [1] -0.057 | silmitasertib 0.03 | [2] 0.005 | entospletinib -0.002
active: vorinostat -0.266

TDRD3 isoform 3 (UniProt Q9H7E2)
inactive: [1] 0.23 | vorinostat -0.016 | silmitasertib -0.03 | [2] 0.008 | entospletinib -0.041

UCHL5 (UniProt Q5LJA9)
active: vorinostat -0.361
inactive: [1] -0.017 | silmitasertib 0.004 | [2] -0.086 | entospletinib -0.011

TRIM65 (UniProt Q6PJ69)
inactive: [1] 0.018 | vorinostat -0.094 | silmitasertib -0.006 | [2] 0.002 | entospletinib -0.009

TPM3 isoform 2 (UniProt P06753)
inactive: [1] -0.032 | vorinostat 0.048 | silmitasertib 0.011 | [2] -0.047 | entospletinib -0.029

UBIAD1 (UniProt Q9Y5Z9)
inactive: [1] -0.061 | vorinostat 0.042 | silmitasertib 0.04 | [2] 0.032 | entospletinib 0.058

TRIM44 (UniProt Q96DX7)
inactive: [1] 0.024 | vorinostat -0.031 | silmitasertib 0.062 | [2] -0.015 | entospletinib -0.051

TBRG4 (UniProt Q969Z0)
inactive: [1] 0.017 | vorinostat -0.238 | silmitasertib 0.034 | [2] 0.008 | entospletinib 0.042

TXNRD2 (UniProt Q9NNW7)
inactive: [1] -0.016 | vorinostat 0.125 | silmitasertib -0.025 | [2] 0.029 | entospletinib 0.023

UBR1 (UniProt Q8IWV7)
active: vorinostat -0.239
inactive: [1] -0.04 | silmitasertib 0.025 | [2] 0.008 | entospletinib -0.024

TRIM25 (UniProt Q14258)
inactive: [1] 0.013 | silmitasertib -0.046 | [2] -0.018 | entospletinib 0.011
active: vorinostat -0.59

TECR (UniProt Q9NZ01)
Sequence of UniProt Q9NZ01 (Q9NZ01 whole entry, looked up): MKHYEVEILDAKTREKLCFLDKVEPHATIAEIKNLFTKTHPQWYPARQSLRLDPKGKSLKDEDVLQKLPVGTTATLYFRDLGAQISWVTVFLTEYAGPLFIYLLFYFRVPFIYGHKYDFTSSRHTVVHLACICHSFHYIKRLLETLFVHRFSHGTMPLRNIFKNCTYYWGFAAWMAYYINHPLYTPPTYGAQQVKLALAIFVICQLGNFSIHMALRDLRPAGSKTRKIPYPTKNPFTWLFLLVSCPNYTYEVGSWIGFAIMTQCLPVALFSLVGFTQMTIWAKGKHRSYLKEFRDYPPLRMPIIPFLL
inactive: [1] -0.031 | vorinostat 0.024 | silmitasertib 0.076 | [2] 0.032 | entospletinib 0.033

TELO2 (UniProt Q9Y4R8)
Sequence of UniProt Q9Y4R8 (Q9Y4R8 whole entry, looked up): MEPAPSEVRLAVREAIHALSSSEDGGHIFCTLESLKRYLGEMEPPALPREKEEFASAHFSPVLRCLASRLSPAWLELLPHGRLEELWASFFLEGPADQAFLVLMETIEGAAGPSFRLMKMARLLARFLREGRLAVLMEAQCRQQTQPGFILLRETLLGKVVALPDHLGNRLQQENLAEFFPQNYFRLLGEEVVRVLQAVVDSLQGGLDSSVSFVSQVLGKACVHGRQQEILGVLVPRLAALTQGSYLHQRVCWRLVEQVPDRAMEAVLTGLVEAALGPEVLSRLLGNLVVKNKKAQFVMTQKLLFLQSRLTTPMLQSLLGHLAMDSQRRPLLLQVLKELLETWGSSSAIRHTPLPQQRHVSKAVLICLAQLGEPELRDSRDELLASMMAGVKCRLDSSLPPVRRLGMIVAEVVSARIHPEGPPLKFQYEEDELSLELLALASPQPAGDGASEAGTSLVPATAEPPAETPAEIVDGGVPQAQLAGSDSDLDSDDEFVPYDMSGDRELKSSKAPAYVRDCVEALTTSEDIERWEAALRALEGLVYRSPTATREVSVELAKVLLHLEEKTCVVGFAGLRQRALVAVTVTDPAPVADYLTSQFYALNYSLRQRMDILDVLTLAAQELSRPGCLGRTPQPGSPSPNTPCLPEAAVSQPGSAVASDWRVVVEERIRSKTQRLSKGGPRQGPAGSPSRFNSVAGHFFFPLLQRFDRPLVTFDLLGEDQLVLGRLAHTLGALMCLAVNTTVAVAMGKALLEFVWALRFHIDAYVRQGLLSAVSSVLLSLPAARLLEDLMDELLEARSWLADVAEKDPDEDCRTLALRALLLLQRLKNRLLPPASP
inactive: [1] 0.003 | silmitasertib 0.117 | [2] 0.011 | entospletinib 0.011
active: vorinostat -0.361

TPM3 (UniProt P06753)
inactive: [1] 0.004 | vorinostat 0.112 | silmitasertib 0.012 | [2] -0.004 | entospletinib 0.008

TTLL12 (UniProt Q14166)
active: vorinostat -0.426
inactive: [1] -0.021 | silmitasertib 0.092 | [2] 0.02 | entospletinib 0.049

UBXN6 (UniProt Q9BZV1)
active: vorinostat -0.28
inactive: [1] 0.04 | silmitasertib 0.018 | [2] -0.026 | entospletinib -0.009

TBC1D23 (UniProt Q9NUY8)
active: vorinostat -0.252
inactive: [1] 0.031 | silmitasertib -0.023 | [2] -0.001 | entospletinib 0

TRNAU1AP (UniProt Q9NX07)
inactive: [1] 0.079 | vorinostat -0.178 | silmitasertib 0.026 | [2] -0.017 | entospletinib -0.047

TMEM87B (UniProt Q96K49)
inactive: [1] -0.024 | vorinostat 0.018 | silmitasertib 0.026 | [2] -0.037 | entospletinib -0.097

UBAP2 (UniProt Q5T6F2)
inactive: [1] 0.031 | vorinostat 0.03 | silmitasertib -0.007 | [2] 0 | entospletinib -0.013

TPD52L2 isoform 7 (UniProt O43399)
Sequence of UniProt O43399 (O43399 whole entry, looked up): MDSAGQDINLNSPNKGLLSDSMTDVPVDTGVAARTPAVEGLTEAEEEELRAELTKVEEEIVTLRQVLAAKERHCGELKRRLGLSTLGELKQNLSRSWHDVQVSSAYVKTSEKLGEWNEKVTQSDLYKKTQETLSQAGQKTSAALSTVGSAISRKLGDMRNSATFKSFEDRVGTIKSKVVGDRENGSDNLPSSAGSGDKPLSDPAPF
inactive: [1] -0.043 | vorinostat 0.148 | silmitasertib -0.044 | [2] -0.027 | entospletinib -0.016

TROAP (UniProt Q12815)
active: vorinostat -0.382
inactive: [1] 0.003 | silmitasertib 0.003 | [2] 0.014 | entospletinib -0.057

TYW3 (UniProt Q6IPR3)
inactive: [1] 0.036 | silmitasertib 0 | [2] -0.042 | entospletinib -0.001
active: vorinostat -0.694

TRMT10A (UniProt Q8TBZ6)
inactive: [1] 0.032 | vorinostat 0.072 | silmitasertib -0.058 | [2] -0.063 | entospletinib -0.012

TUBA1B (UniProt P68363)
inactive: [1] -0.005 | silmitasertib 0.018 | [2] 0.026 | entospletinib 0.01
active: vorinostat -0.66

TK1 (UniProt K7ERV3)
inactive: [1] -0.018 | vorinostat 0.086 | silmitasertib 0.01 | [2] -0.014 | entospletinib -0.013

TOPBP1 (UniProt Q92547)
active: vorinostat -0.387
inactive: [1] 0.032 | silmitasertib 0.019 | [2] -0.074 | entospletinib 0.028

TTC4 (UniProt O95801)
active: vorinostat -0.498
inactive: [1] 0.013 | silmitasertib 0.022 | [2] -0.009 | entospletinib 0

TDRKH (UniProt Q9Y2W6)
inactive: [1] -0.031 | vorinostat -0.223 | silmitasertib 0.024 | [2] -0.052 | entospletinib 0.056

TUBB (UniProt P07437)
Sequence of UniProt P07437 (P07437 whole entry, looked up): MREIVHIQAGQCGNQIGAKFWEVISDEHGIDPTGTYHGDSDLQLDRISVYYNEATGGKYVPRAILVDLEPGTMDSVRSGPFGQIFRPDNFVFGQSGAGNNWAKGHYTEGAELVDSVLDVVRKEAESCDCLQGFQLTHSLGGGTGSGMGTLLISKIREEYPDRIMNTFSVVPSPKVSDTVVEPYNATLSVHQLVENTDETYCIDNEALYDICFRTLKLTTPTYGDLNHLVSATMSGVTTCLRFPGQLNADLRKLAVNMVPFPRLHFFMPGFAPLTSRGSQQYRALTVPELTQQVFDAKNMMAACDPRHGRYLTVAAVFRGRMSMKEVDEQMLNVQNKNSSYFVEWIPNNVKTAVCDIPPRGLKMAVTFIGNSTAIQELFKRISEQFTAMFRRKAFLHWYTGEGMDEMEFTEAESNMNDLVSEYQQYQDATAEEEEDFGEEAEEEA
inactive: [1] 0.025 | silmitasertib 0.009 | [2] 0.032 | entospletinib -0.018
active: vorinostat -0.529

TUBB1 (UniProt Q9H4B7)
Sequence of UniProt Q9H4B7 (Q9H4B7 whole entry, looked up): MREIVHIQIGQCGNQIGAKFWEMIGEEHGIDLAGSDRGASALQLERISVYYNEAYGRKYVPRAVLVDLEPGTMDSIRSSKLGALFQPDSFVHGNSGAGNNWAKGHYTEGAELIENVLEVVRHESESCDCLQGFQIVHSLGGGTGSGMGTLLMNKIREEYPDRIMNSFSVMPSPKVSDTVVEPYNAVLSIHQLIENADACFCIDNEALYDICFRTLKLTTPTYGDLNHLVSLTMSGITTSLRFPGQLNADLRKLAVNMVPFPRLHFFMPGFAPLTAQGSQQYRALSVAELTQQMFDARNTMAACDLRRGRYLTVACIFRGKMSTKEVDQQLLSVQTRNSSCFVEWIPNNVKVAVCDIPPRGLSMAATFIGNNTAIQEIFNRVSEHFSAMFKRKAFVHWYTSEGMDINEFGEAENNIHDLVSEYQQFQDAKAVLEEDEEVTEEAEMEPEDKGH
inactive: [1] -0.038 | silmitasertib -0.003 | [2] 0.033 | entospletinib 0.011
active: vorinostat -0.326

TRAPPC9 isoform 2 (UniProt Q96Q05)
active: vorinostat -0.375
inactive: [1] 0.005 | silmitasertib 0.046 | [2] 0 | entospletinib -0.049

UBP1 (UniProt Q9NZI7)
inactive: [1] -0.002 | vorinostat -0.182 | silmitasertib 0.008 | [2] -0.01 | entospletinib -0.002

TUBA3C (UniProt P0DPH7)
inactive: [1] 0 | silmitasertib 0.017 | [2] -0.008 | entospletinib -0.007
active: vorinostat -0.913

TTC38 (UniProt Q5R3I4)
inactive: [1] 0.017 | vorinostat -0.044 | silmitasertib -0.014 | [2] -0.022 | entospletinib 0.029

UCP2 (UniProt P55851)
inactive: [1] -0.12 | [2] 0.035

TLE3 isoform 5 (UniProt Q04726)
inactive: vorinostat 0.144 | silmitasertib 0.019 | [2] -0.058 | entospletinib -0.002

TMPO isoform 2 (UniProt P42167)
inactive: [1] -0.066 | entospletinib 0.032

TRPM4 (UniProt Q8TD43)
Sequence of UniProt Q8TD43 (Q8TD43 whole entry, looked up): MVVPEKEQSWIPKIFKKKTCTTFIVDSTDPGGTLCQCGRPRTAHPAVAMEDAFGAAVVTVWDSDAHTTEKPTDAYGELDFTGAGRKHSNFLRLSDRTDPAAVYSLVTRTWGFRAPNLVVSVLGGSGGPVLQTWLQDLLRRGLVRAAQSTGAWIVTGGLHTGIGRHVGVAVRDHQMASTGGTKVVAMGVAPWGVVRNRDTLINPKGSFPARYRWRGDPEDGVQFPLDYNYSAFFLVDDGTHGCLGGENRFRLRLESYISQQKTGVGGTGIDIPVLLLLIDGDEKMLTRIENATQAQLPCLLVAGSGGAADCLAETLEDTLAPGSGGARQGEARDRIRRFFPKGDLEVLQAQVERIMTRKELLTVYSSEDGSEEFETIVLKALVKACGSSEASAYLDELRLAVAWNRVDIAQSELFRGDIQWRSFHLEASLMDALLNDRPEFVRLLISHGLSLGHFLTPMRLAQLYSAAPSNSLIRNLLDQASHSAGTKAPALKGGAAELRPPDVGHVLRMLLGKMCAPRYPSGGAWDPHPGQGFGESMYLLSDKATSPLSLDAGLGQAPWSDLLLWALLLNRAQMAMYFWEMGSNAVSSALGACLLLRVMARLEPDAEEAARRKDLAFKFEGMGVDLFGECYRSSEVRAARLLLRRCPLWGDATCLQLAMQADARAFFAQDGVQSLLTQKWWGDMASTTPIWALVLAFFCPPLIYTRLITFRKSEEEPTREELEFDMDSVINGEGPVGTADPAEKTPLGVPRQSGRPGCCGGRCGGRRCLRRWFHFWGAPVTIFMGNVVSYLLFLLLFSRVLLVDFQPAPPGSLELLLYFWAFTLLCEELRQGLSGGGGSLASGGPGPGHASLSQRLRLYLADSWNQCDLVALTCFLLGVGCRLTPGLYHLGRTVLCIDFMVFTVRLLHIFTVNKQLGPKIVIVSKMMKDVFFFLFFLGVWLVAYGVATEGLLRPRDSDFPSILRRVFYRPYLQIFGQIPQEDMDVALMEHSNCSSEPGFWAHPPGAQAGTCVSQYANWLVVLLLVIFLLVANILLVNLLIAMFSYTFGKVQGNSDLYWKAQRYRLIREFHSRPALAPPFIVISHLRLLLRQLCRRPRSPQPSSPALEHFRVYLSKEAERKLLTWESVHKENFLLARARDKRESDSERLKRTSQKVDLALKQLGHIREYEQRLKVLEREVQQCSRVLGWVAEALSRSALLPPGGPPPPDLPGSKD
inactive: vorinostat 0.161 | silmitasertib -0.091 | [2] -0.078

TUBAL3 (UniProt A6NHL2)
inactive: [1] 0.083 | vorinostat -0.195 | silmitasertib 0.069 | entospletinib -0.026

TBL3 (UniProt Q12788)
Sequence of UniProt Q12788 (Q12788 whole entry, looked up): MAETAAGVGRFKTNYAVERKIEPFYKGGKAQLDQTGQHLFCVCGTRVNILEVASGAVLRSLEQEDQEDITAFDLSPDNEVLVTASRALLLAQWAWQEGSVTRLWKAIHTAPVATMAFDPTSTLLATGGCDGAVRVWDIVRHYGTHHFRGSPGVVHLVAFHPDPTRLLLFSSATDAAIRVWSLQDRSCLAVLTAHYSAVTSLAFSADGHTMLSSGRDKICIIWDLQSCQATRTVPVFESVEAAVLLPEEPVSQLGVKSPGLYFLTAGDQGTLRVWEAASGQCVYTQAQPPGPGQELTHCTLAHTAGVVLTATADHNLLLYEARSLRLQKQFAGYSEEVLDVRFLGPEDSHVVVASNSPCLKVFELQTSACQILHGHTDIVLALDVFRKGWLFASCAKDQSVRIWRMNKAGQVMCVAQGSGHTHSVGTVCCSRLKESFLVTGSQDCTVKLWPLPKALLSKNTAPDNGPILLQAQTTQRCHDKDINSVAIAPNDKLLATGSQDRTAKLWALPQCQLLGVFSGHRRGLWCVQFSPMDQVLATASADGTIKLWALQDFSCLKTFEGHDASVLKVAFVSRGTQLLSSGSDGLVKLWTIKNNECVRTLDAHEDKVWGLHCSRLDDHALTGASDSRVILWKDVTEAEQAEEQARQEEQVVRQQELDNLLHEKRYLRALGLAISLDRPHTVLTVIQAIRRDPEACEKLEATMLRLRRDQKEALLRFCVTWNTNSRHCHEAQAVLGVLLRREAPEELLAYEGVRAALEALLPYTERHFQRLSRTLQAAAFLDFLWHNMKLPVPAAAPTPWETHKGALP
active: vorinostat -0.263
inactive: [1] 0.015 | silmitasertib -0.011 | [2] -0.001 | entospletinib -0.023

TSPAN3 (UniProt O60637)
inactive: [1] -0.124 | vorinostat 0.105 | silmitasertib -0.056 | entospletinib -0.005

THAP9 (UniProt Q9H5L6)
inactive: [1] 0.207 | [2] 0.09 | entospletinib 0.059

TNFAIP3 (UniProt P21580)
inactive: vorinostat -0.12 | silmitasertib -0.003 | [2] 0.004 | entospletinib 0.044

UBAP2, A0A0D9SFI5
inactive: [2] -0.094

TUBA1C (UniProt Q9BQE3)
active: vorinostat -0.256
inactive: [1] 0.019 | silmitasertib 0.013 | [2] 0.006 | entospletinib -0.014

UBR4 isoform 4 (UniProt Q5T4S7)
inactive: [1] -0.145 | silmitasertib -0.004 | entospletinib 0.205
active: vorinostat -0.792

TEC (UniProt P42680)
inactive: entospletinib 0.037
active: [1] -1.05

UBXN2B (UniProt Q14CS0)
inactive: [1] 0.095 | vorinostat 0.085 | silmitasertib 0.053 | entospletinib -0.032

U2AF1L5 (UniProt P0DN76)
inactive: vorinostat -0.363 | silmitasertib -0.069 | entospletinib 0.016

TLK1 isoform 2 (UniProt Q9UKI8)
Sequence of UniProt Q9UKI8 (Q9UKI8 whole entry, looked up): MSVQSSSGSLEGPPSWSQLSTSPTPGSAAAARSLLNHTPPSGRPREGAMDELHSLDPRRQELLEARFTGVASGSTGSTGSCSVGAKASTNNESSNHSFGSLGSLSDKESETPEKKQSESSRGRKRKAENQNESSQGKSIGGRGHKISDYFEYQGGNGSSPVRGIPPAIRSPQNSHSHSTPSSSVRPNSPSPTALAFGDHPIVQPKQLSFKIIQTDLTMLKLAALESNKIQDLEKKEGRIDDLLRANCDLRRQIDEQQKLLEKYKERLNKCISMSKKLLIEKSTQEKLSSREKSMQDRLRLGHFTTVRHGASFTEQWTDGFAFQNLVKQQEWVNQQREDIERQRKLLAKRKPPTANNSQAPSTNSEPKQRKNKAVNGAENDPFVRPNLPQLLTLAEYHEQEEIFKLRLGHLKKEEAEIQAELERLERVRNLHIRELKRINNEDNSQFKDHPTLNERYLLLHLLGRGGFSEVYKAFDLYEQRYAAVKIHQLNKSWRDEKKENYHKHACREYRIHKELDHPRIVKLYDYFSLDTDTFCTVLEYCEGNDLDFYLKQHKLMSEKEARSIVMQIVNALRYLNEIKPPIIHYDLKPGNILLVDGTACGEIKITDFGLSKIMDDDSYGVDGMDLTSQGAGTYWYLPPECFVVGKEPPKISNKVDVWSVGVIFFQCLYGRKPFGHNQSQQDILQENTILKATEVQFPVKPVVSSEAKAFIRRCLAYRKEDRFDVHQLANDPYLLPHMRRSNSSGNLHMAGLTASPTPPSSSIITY
active: vorinostat -0.369
inactive: [1] 0.001 | silmitasertib 0.117 | [2] 0.156 | entospletinib 0.04

TMSB4X (UniProt P62328)
inactive: vorinostat 0.103 | silmitasertib -0.076 | [2] 0.219 | entospletinib -0.158

TCF4 (UniProt P15884)
inactive: [2] 0.078 | entospletinib -0.074

TENM4 (UniProt Q6N022)
inactive: [2] 0.143

TMEM132A isoform 2 (UniProt Q24JP5)
inactive: vorinostat -0.156 | silmitasertib 0.351 | [2] 0.227 | entospletinib -0.089

TCF3 isoform 2 (UniProt P15923)
inactive: vorinostat -0.196 | silmitasertib -0.056 | [2] 0.043

TMEM154 (UniProt Q6P9G4)
inactive: [2] 0.008 | entospletinib -0.056

TUBGCP5 (UniProt Q96RT8)
inactive: [1] -0.029 | [2] 0.042 | entospletinib -0.105
